Test [1] in a line: Nuclear factor erythroid 2-related factor 2/antioxidant responsive element (Nrf2/ARE) small molecule agonists: qHTS cell viability counter screen in human keratinocytes (AID 1919968; active = well fitted curve in the direction sought with a large enough effect in the repeat runs; an effect the other way counts as inactive or inconclusive; note: nearly all actives have a fitted effect of over 55% in size). A digest of the protocol: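 KeratinoSens HaCaT cells, 1,500/well, preincubated 5 h, then exposed to compounds in DMSO for 23 h at 37 C/5% CO2. Viability read as CellTiter-Fluor fluorescence after 1 h, in the same wells as the ARE-luciferase read.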
On the technique in general: qHTS replaces the single test concentration by a dilution series.

Test [2] is described as follows: Nuclear factor erythroid 2-related factor 2/antioxidant responsive element (Nrf2/ARE) small molecule agonists: luciferase reporter gene qHTS assay in human keratinocytes (AID 1919969). Note: nearly all actives have a fitted effect of over 35% in size. Note: potency is the fitted concentration of half-maximal effect.
Test [3] addresses Gonadotropin-releasing hormone receptor (Homo sapiens) (UniProt P30968). The test is described as follows: Human gonadotropin-releasing hormone receptor (GnRHR) small molecule agonists, calcium flux assay in GnRHR-HEK293 cells (AID 1920063). Note: nearly all actives have a fitted effect of over 35% in size. A digest of the protocol:
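HEK293 cells stably expressing human GnRHR were dye-loaded for 1 h at 37 C. Compound was added in agonist mode and fluorescence (Ex/Em 480/540) recorded kinetically for 3 min. Fifteen concentrations, triplicates.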

Test [4] has as its target KiSS-1 receptor (Homo sapiens) (UniProt Q969F8). The test is described as follows: Human kisspeptin (KISS1R) small molecule agonists, calcium flux assay in KISS1R-HEK293 cells (AID 1920064; active = well fitted curve in the direction sought with a large enough effect in the repeat runs; an effect the other way counts as inactive or inconclusive). In outline: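 HEK293 cells stably expressing human KISS1R were loaded with calcium dye for 1 h at 37 C, then given compound; fluorescence (Ex/Em 480/540) was read kinetically for 3 min. Fifteen concentrations, triplicate.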
For orientation: Calcium assays in cells follow changes in intracellular calcium, usually with a dye or a luminescent sensor.

A short description of test [5]: G protein-coupled receptor (GPCR) small molecule agonists, calcium flux assay: HEK293 wild type cell line counter screen (AID 1920065). A digest of the protocol:
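Wild-type HEK293 cells plated 18 h, loaded with calcium dye 1 h at 37 C, then compounds added in agonist mode (ATP as positive control). Kinetic fluorescence Ex/Em 480/540 recorded 3 min at 1 sec intervals; 15 concentrations, triplicate.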

The nature of test [6]: p53 small molecule agonists, cell-based qHTS assay with rat liver microsomes (AID 1963578). A digest of the protocol: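 Compound in DMSO added to p53RE-bla cells 5 h post-plating; rat microsomes/NADPH 0.5 mg/mL final; 16 h, 37 C; LiveBLAzer 2 h RT.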
The nature of test [7]: p53 small molecule agonists, cell-based qHTS assay with human liver microsomes: qHTS cell viability counter screen (AID 1963579). Note: nearly all actives have a fitted effect of over 45% in size. A digest of the protocol:
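HLM-supplemented (0.5 mg/mL final) and NADPH-supplemented (0.5 mg/mL final) p53RE-bla cultures, 4,000 cells per well, were dosed with compounds in DMSO for 16 h at 37 C; luminescent ATP detection (CellTiter-Glo, 30 min, room temperature) quantified surviving cells.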

A short description of test [8]: p53 small molecule agonists, cell-based qHTS assay (AID 1963582; active = well fitted activation curve with a large enough effect in the signal ratio in the repeat runs, not every such curve was filed as active; the % refers to the signal ratio; note: potency is the fitted concentration of half-maximal effect). A digest of the protocol: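 p53RE-bla reporter cells, compounds added in DMSO after 5 h plating, incubated 16 h at 37 C. Beta-lactamase read via 2 h room-temperature LiveBLAzer B/G FRET substrate, fluorescence intensity.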
Test [9] in a line: cAMP Responsive Elements (CRE) small molecule antagonists, cell-based qHTS assay (AID 1963591; active = well fitted inhibition curve with a large enough effect in the signal ratio in the repeat runs, not every such curve was filed as active; the % refers to the signal ratio; note: potency is the fitted concentration of half-maximal effect). In outline: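 CRE-bla HEK293T cells plated 18 h, then given compound plus NKH477 at 0.25 uM final for 3 h at 37C. Beta-lactamase reporter read with LiveBLAzer B/G FRET substrate after 2 h at room temperature.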
For test [10], the target named is Beta-2 adrenergic receptor (Homo sapiens) (UniProt P07550). The test is described as follows: Adrenergic beta2 receptor (ADRB2) small molecule antagonists, cell-based qHTS assay (AID 1963592). Note: series mostly up to about 92 µM; nearly all actives have a fitted effect of over 50% in size. A digest of the protocol:
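Cells (CHO, stable ADRB2 overexpression) incubated 18-20hr at 37C; compounds added from DMSO; agonist mix (1nM isoproterenol, 100uM IBMX, 25uM Ro-20-1724) added; 0.5hr RT; d2-cAMP and anti-cAMP-cryptate added; 1hr RT; 665/615 nm read.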

Test [11] deals with D(2) dopamine receptor (Homo sapiens) (UniProt P14416). The test is described as follows: Dopamine D2 receptor (DRD2) small molecule agonists, cell-based qHTS assay (AID 1963594). Note: nearly all actives have a fitted effect of over 35% in size. In outline: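 HEK293 cells stably expressing DRD2 were cultured 24 h at 37 C, then given Ro20-1724 (0.1 mM final) and compounds for 10 min at room temperature. NKH477 (200nM) was then added for 30 min. cAMP was read by HTRF.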
Sequence of D(2) dopamine receptor (Homo sapiens) (P14416 whole entry, looked up): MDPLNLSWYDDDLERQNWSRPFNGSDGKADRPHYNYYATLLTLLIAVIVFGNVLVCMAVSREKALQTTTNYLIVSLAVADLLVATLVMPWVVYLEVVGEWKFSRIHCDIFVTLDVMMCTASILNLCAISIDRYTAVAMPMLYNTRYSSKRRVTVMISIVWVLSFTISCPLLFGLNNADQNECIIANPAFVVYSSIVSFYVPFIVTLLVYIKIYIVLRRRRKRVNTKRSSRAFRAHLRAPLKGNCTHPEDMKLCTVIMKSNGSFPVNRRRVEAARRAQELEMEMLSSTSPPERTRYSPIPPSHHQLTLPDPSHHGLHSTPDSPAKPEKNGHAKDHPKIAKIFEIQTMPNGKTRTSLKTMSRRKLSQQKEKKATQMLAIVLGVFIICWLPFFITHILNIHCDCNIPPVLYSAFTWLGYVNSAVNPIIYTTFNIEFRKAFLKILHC

Test [12] shares this target. Nature of the test: Dopamine D2 receptor (DRD2) small molecule antagonists, cell-based qHTS assay (AID 1963595; active = well fitted inhibition curve with a large enough effect in the signal ratio in the repeat runs, with a control signal flat; the % refers to the signal ratio; note: potency is the fitted concentration of half-maximal effect). A digest of the protocol:
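HEK293 cells stably expressing DRD2 were preincubated with 0.1 mM Ro20-1724, then with compound for 10 min at room temperature. Cells were stimulated with 200 nM NKH477 plus 12 nM quinpirole for 30 min, and cAMP was read by HTRF.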

Test [13] in a line: p53 small molecule agonists, cell-based qHTS assay with rat liver microsomes: qHTS cell viability counter screen (AID 1963580). Note: nearly all actives have a fitted effect of over 45% in size. A digest of the protocol: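 In HCT-116 cells carrying a p53 response element-bla reporter, compounds were metabolically activated in situ by rat liver microsomes with NADPH over 16 h. Cell ATP content then served as the cytotoxicity measure.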
Test [14] has as its target 5-hydroxytryptamine receptor 2A (Homo sapiens) (UniProt P28223). The test is described as follows: 5-hydroxytryptamine receptor 2A (HTR2A) small molecule agonists, cell-based qHTS assay (AID 1963587). Note: nearly all actives have a fitted effect of over 30% in size. A digest of the protocol:
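HTR2A-CHO cells, plated 18 h at 37 C/5% CO2, dye-loaded 1 h at 37 C; compounds in DMSO added by pin tool (agonist mode). Intracellular calcium flux read as kinetic fluorescence on FDSS over 2 min at 1 s intervals.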

Test [15] deals with Muscarinic acetylcholine receptor M1 (Homo sapiens) (UniProt P11229). The test is described as follows: Cholinergic receptor muscarinic 1 (CHRM1) small molecule antagonists, cell-based qHTS assay (AID 1963588). Note: nearly all actives have a fitted effect of over 40% in size. In outline:
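CHRM1-CHO calcium-flux assay, antagonist mode. Cells were seeded 18 h, dye-loaded 1 h at 37 C and given compound for 5 min at RT, then acetylcholine was added at 50nM. FDSS fluorescence was read 3 min; 15 concentrations, three runs.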

The target is the same in test [16]. The test is described as follows: Cholinergic receptor muscarinic 1 (CHRM1) small molecule agonists, cell-based qHTS assay (AID 1963589). Note: nearly all actives have a fitted effect of over 35% in size. A digest of the protocol: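 CHO cells stably expressing human CHRM1 were loaded with calcium dye for 1 h at 37 C, then compound was added in agonist mode. Intracellular calcium fluorescence was followed kinetically at 1 s intervals. Fifteen concentrations were tested in three independent runs.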

The nature of test [17]: cAMP Responsive Elements (CRE) small molecule agonists, cell-based qHTS assay (AID 1963590). A digest of the protocol:
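CRE-bla HEK 293T cells, 2,000/well in DMEM with 10% dialyzed FBS and 25 mM HEPES, pre-incubated 18 h at 37 C, then exposed to compound 3 h at 37 C. Beta-lactamase reporter read with LiveBLAzer B/G FRET substrate after 2 h at room temperature.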

A short description of test [18]: p53 small molecule agonists, cell-based qHTS assay: qHTS cell viability counter screen (AID 1963581). Note: nearly all actives have a fitted effect of over 45% in size. A digest of the protocol:
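p53RE-bla HCT-116 cells, compounds added 5 h after plating and incubated 16 h at 37 C. Cytotoxicity measured in the same wells as intracellular ATP by CellTiter-Glo luminescence after 30 min at room temperature.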

Test [19] addresses 5-hydroxytryptamine receptor 2A (Homo sapiens) (UniProt P28223). Nature of the test: 5-hydroxytryptamine receptor 2A (HTR2A) small molecule antagonists, cell-based qHTS assay (AID 1963586). Note: nearly all actives have a fitted effect of over 45% in size. A digest of the protocol: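 Antagonist-mode intracellular calcium assay: DOI (4 nM) added after 5 min compound pre-incubation at room temperature to dye-loaded HTR2A-CHO cells. Fluorescence followed for 3 min, sampled every second.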

The structures appear in SMILES notation. Inconclusive results are not listed. Active and inactive are the calls of the source. Unless noted, calls come from the whole dose curve.

Sequence of 5-hydroxytryptamine receptor 2A (Homo sapiens) (P28223 whole entry, looked up): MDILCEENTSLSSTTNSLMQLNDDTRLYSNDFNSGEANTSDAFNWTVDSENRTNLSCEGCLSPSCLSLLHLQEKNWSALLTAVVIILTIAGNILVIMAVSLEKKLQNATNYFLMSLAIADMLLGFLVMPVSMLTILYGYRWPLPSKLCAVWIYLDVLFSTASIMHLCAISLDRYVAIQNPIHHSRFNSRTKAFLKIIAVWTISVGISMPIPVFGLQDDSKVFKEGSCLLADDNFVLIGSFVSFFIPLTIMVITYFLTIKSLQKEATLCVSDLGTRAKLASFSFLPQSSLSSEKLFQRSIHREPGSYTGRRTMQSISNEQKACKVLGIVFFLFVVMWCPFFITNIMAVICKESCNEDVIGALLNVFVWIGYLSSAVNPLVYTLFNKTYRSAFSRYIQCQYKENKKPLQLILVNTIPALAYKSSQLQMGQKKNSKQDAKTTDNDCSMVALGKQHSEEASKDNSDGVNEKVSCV
Sequence of Muscarinic acetylcholine receptor M1 (Homo sapiens) (P11229 whole entry, looked up): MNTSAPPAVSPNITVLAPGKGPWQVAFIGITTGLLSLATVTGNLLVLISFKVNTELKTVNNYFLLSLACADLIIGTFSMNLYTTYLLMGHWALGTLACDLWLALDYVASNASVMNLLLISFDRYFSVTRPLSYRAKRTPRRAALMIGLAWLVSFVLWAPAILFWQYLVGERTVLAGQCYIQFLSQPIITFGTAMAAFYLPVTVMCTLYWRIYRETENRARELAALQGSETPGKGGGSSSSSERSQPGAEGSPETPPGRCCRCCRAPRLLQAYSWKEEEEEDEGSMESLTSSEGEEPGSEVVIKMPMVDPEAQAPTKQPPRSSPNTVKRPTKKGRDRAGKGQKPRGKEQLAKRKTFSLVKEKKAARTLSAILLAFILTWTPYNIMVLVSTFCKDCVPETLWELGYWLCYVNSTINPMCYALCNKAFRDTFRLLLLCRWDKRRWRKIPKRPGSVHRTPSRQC
Sequence of Beta-2 adrenergic receptor (Homo sapiens) (P07550 whole entry, looked up): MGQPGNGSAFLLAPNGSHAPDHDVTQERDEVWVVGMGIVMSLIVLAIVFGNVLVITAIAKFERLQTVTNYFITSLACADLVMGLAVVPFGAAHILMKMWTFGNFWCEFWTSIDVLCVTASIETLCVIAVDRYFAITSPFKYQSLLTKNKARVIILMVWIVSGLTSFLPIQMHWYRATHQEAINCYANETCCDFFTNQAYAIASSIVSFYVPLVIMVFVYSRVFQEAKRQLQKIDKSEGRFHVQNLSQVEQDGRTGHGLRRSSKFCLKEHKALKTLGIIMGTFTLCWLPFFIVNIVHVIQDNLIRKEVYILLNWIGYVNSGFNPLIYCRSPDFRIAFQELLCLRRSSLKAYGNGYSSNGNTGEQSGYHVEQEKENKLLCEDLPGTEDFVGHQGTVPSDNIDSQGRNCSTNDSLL
Sequence of Gonadotropin-releasing hormone receptor (Homo sapiens) (P30968 whole entry, looked up): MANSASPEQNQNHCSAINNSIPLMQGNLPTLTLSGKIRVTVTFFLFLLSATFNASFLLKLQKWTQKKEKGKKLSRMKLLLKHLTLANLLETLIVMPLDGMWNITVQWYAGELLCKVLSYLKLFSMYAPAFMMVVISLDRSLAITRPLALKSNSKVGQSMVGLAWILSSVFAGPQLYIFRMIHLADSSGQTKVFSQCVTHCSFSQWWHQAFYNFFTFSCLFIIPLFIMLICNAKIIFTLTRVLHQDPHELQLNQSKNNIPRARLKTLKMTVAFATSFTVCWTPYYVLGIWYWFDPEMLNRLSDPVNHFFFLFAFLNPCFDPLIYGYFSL
Sequence of KiSS-1 receptor (Homo sapiens) (Q969F8 whole entry, looked up): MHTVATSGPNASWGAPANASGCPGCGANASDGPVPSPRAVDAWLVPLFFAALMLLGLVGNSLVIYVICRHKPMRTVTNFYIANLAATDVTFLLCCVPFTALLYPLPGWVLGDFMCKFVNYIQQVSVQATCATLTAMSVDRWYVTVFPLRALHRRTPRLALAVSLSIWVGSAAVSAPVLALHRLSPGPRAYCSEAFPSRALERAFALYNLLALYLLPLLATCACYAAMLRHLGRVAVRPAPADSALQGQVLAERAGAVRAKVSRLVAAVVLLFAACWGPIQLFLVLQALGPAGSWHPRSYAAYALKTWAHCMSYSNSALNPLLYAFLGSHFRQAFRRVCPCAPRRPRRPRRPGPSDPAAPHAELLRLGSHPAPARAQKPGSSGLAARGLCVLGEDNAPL

For the compound `O=c1oc2ccccc2c(O)c1Cc1c(O)c2ccccc2oc1=O`, the Potency entry in [1], in test [2], in test [3], in test [4], in test [5] and in test [6] was “inactive” each time. The Potency entry in test [7], in test [9], in test [10], in test [11] and in test [12] was “inactive” each time. Further, the Potency in test [8] was 5 µM (active).

Take `[Cl][Sb]([Cl])[Cl]`: the Potency result in test [1], in [3], in test [4], in test [5], in [6] and in [7] was “inactive” in each case. For the same compound, the Potency entry in [13], in [8], in test [14], in test [15], in test [16] and in test [17] was “inactive” throughout. The Potency entry in test [9], in [10], in [11] and in test [12] was “inactive” throughout. Also, the Potency in test [2] was 27.3 µM (active).

Consider `CC(=O)OC1(c2ccccc2)CCN(CCc2ccccc2)CC1`, for which the Potency result in [1], in [2], in test [3], in [4], in [5] and in test [6] was “inactive” in each case. In addition, the Potency entry in test [7], in [13], in test [18], in test [14], in [15] and in [16] was “inactive” each time. The Potency entry in [9], in [10], in test [11] and in [12] was “inactive” throughout.

For the compound `II`, the Potency result in [1], in [2], in test [3], in test [4], in test [5] and in [6] was “inactive” each time. The Potency entry in test [7], in test [13], in [18], in test [8], in [19] and in [15] was “inactive” in each case. For the same compound, the Potency entry in test [16], in test [17], in test [9] and in test [11] was “inactive” throughout.

For the compound `COc1cccc(C(=O)CCN[C@@H](C)[C@H](O)c2ccccc2)c1`, the Potency result in test [1], in test [3], in [4], in test [5], in test [6] and in test [7] was “inactive” throughout. Besides, the Potency result in test [13], in [18], in test [8], in [15], in [17] and in [10] was “inactive” in each case. Also, the Potency entry in test [11] is “inactive”. In addition, the Potency in [2] was 33.5 µM (active); in [12], 15 µM (active).

Regarding `CC1N=C(N)OC1c1ccccc1` (centres undefined), the Potency entry in test [1], in test [2], in test [3], in [4], in [5] and in test [6] was “inactive” in each case. For the same compound, the Potency entry in test [7], in [18], in test [8], in test [19], in test [14] and in test [15] was “inactive” throughout. Moreover, the Potency result in test [16], in [17], in [9], in [10] and in test [11] was “inactive” throughout.

For the compound `COC(=O)N(OC)c1ccccc1COc1ccn(-c2ccc(Cl)cc2)n1`, the Potency result in [1], in test [2], in [3], in test [4], in test [5] and in test [6] was “inactive” each time. The Potency result in [7], in test [13], in [18], in [19], in test [14] and in test [17] was “inactive” in each case. Also, the Potency entry in test [10], in [11] and in [12] was “inactive” throughout. Also, the Potency in test [9] is 61.1 µM (active).

The values above are taken from PubChem BioAssay (Tox21).
